Calls of active or inactive are those of the source. The calls were made as follows: active = hit-call score of the fitted dose curve at least 0.9, where 1 is the maximum; inactive = score below 0.9.
How the values were obtained:
Details in all cases: mRNA level, 48 h; actives raise or lower the signal
[1] = read-out: Cytochrome P450 3A4 (Homo sapiens) (UniProt P08684); experiment: LTEA_HepaRG_CYP3A4: Life Technologies and Expression Analysis (LTEA) Assay for CYP3A4 using HepaRG (AID 2283487)
How it was run: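 In a human hepatic line (HepaRG), duplicate wells were treated 48 h with up to 100 uM chemical in half-log dilutions. Endpoint: CYP3A4 mRNA induction or loss relative to 0.5% DMSO vehicle, by qRT-PCR.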

[2] = read-out: DNA damage-inducible transcript 3 (DDIT3), DDIT3 (gene 1649); experiment: LTEA_HepaRG_DDIT3: Life Technologies and Expression Analysis (LTEA) Assay for DNA damage-inducible transcript 3 (DDIT3) using HepaRG (AID 2283488)
How it was run: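 Changes in DDIT3 transcript, in either direction relative to 0.5% DMSO vehicle, were quantified by TaqMan qRT-PCR after 48 h chemical exposure of HepaRG cells at 8 concentrations, maximum 100 uM.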

[3] = read-out: Pro-epidermal growth factor (Homo sapiens) (UniProt P01133); experiment: LTEA_HepaRG_EGF: Life Technologies and Expression Analysis (LTEA) Assay for Epidermal growth factor (EGF) using HepaRG (AID 2283489)
How it was run: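 Differentiated human HepaRG cells, plated 48 h then switched to serum-free induction medium, were exposed for 48 h to test chemicals (8-point half-log series, top 100 uM, 0.5% DMSO). EGF mRNA was quantified by qRT-PCR, normalized to ACTB, GAPDH, POLR2A.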

[4] = read-out: Early growth response protein 1 (EGR1) transcription factor, EGR1 (gene 1958); experiment: LTEA_HepaRG_EGR1: Life Technologies and Expression Analysis (LTEA) Assay for Early growth response protein 1 (EGR1) transcription factor using HepaRG (AID 2283490)
How it was run: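 Differentiated HepaRG cells in serum-free induction medium exposed 48 hours, duplicate, to 8 half-log concentrations up to 100 uM in 0.5% DMSO. EGR1 mRNA measured by TaqMan qRT-PCR, normalized to ACTB, GAPDH, POLR2A; bidirectional fit versus DMSO.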

[5] = read-out: Ezrin (EZR), EZR (gene 7430); experiment: LTEA_HepaRG_EZR: Life Technologies and Expression Analysis (LTEA) Assay for Ezrin (EZR) using HepaRG (AID 2283491)
How it was run: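 Gain or loss of EZR mRNA is scored relative to 0.5% DMSO in human HepaRG cultures treated 48 h with test chemicals in duplicate, eight half-log concentrations from 100 uM.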

[6] = read-out: Cytochrome P450 3A7 (Homo sapiens) (UniProt P24462); experiment: LTEA_HepaRG_CYP3A7: Life Technologies and Expression Analysis (LTEA) Assay for CYP3A7 using HepaRG (AID 2283492)
How it was run: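 HepaRG cells plated 48 h, then dosed in serum-free induction medium for 48 h at 8 concentrations (top 100 uM, half-log steps, 0.5% DMSO). CYP3A7 mRNA by qRT-PCR, normalised to ACTB/GAPDH/POLR2A; bidirectional fit versus DMSO.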

CYP3A5 (gene 1577) = experiment: LTEA_HepaRG_CYP3A5: Life Technologies and Expression Analysis (LTEA) Assay for CYP3A5 using HepaRG (AID 2283493)
How it was run: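 mRNA induction or loss of CYP3A5 assessed in HepaRG after 48 h dosing, 100 uM top concentration, duplicate wells; TaqMan qRT-PCR with ACTB, GAPDH, POLR2A normalization; 0.5% DMSO as negative control.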

[7] = read-out: Fatty Acid-Binding Protein 1 (FABP1), FABP1 (gene 2168); experiment: LTEA_HepaRG_FABP1: Life Technologies and Expression Analysis (LTEA) Assay for Fatty Acid-Binding Protein 1 (FABP1) using HepaRG (AID 2283494)
How it was run: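 Differentiated human HepaRG cells exposed 48 h in serum-free induction medium to eight half-log concentrations up to 100 uM (0.5% DMSO), duplicate. FABP1 mRNA by qRT-PCR, normalised to ACTB, GAPDH, POLR2A; bidirectional fitting against DMSO.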

[8] = read-out: Cytochrome P450 4A22 (Homo sapiens) (UniProt Q5TCH4); experiment: LTEA_HepaRG_CYP4A22: Life Technologies and Expression Analysis (LTEA) Assay for Cytochrome P450 4A22 (CYP4A22) using HepaRG (AID 2283495)
How it was run: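 qRT-PCR of CYP4A22 mRNA (Fluidigm TaqMan, normalized to three housekeeping genes) after 48 h chemical exposure of HepaRG cells; 8-point half-log series, top 100 uM, 0.5% DMSO vehicle. Bidirectional curve fitting vs DMSO baseline.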

[9] = read-out: Glutathione S-Transferase (GSTA2), GSTA2 (gene 2939); experiment: LTEA_HepaRG_GSTA2: Life Technologies and Expression Analysis (LTEA) Assay for Glutathione S-Transferase (GSTA2) using HepaRG (AID 2283497)
How it was run: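 Differentiated human HepaRG cells were exposed in duplicate for 48 h in serum-free induction medium, 8 points from 100 uM top in half-log steps, 0.5% DMSO. GSTA2 mRNA was measured by TaqMan qRT-PCR, normalized to ACTB, GAPDH and POLR2A; bidirectional fit versus DMSO.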

[10] = read-out: Glutamate-cysteine ligase catalytic (GCLC), GCLC (gene 2729); experiment: LTEA_HepaRG_GCLC: Life Technologies and Expression Analysis (LTEA) Assay for Glutamate-cysteine ligase catalytic (GCLC) using HepaRG (AID 2283498)
How it was run: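 Differentiated HepaRG cells exposed 48 h in serum-free induction medium, eight-point half-log series topping at 100 uM in 0.5% DMSO, duplicates. GCLC mRNA by qRT-PCR normalized to ACTB, GAPDH and POLR2A, fitted bidirectionally versus DMSO.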

[11] = read-out: growth arrest and DNA damage 45 (GADD45G), GADD45G (gene 10912); experiment: LTEA_HepaRG_GADD45G: Life Technologies and Expression Analysis (LTEA) Assay for growth arrest and DNA damage 45 (GADD45G) using HepaRG (AID 2283499)
How it was run: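 Differentiated human HepaRG cells in serum-free induction medium were exposed for 48 h to 8 half-log concentrations up to 100 uM in 0.5% DMSO, in duplicate. GADD45G mRNA was measured by TaqMan qRT-PCR, normalised to ACTB, GAPDH and POLR2A, and fitted bidirectionally against DMSO.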

[12] = read-out: Glutamate-cysteine ligase regulatory (GCLM), GCLM (gene 2730); experiment: LTEA_HepaRG_GCLM: Life Technologies and Expression Analysis (LTEA) Assay for Glutamate-cysteine ligase regulatory (GCLM) using HepaRG (AID 2283500)
How it was run: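 Human liver HepaRG cultures receive test chemicals for 48 hours at up to 100 uM in 0.5% DMSO. GCLM expression is measured by qRT-PCR and analysed for increases or decreases against vehicle.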

[13] = read-out: Hypoxia-inducible factor 1-alpha (Homo sapiens) (UniProt Q16665); experiment: LTEA_HepaRG_HIF1A: Life Technologies and Expression Analysis (LTEA) Assay for Hypoxia-inducible factor 1 (HIF1A) Trancription factor using HepaRG (AID 2283503)
How it was run: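 HepaRG, 48 h exposure, 8-pt half-log series from 100 uM, 0.5% DMSO vehicle, duplicates. Readout: HIF1A transcript by qRT-PCR (Fluidigm array), housekeeping-normalised. Bidirectional curve fit vs DMSO baseline.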

[14] = read-out: 3-Hydroxy-3-Methylglutaryl-CoA Synthase 2 (HMGCS2), HMGCS2 (gene 3158); experiment: LTEA_HepaRG_HMGCS2: Life Technologies and Expression Analysis (LTEA) Assay for 3-Hydroxy-3-Methylglutaryl-CoA Synthase 2 (HMGCS2) using HepaRG (AID 2283504)
How it was run: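 Differentiated human HepaRG cells were exposed in duplicate for 48 h in serum-free induction medium to eight concentrations (top 100 uM, half-log steps, 0.5% DMSO). HMGCS2 mRNA was quantified by TaqMan qRT-PCR, normalised to ACTB, GAPDH and POLR2A, then fitted bidirectionally against DMSO.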

HGF (gene 3082) = experiment: LTEA_HepaRG_HGF: Life Technologies and Expression Analysis (LTEA) Assay for Hepatocyte Growth Facto (HGF) using HepaRG (AID 2283505)
How it was run: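 Differentiated human HepaRG cells in serum-free induction medium were exposed in duplicate for 48 h to eight concentrations (top 100 uM, half-log steps, 0.5% DMSO). HGF mRNA was quantified by qRT-PCR, normalized to ACTB, GAPDH and POLR2A.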

[15] = read-out: Glutathione S-transferase M3 (GSTM3), GSTM3 (gene 2947); experiment: LTEA_HepaRG_GSTM3: Life Technologies and Expression Analysis (LTEA) Assay for Glutathione S-transferase M3 (GSTM3) using HepaRG (AID 2283501)
How it was run: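 Differentiated HepaRG cells in serum-free induction medium were exposed in duplicate for 48 h to 8 half-log concentrations up to 100 uM in 0.5% DMSO. GSTM3 mRNA was measured by TaqMan qRT-PCR, normalized to ACTB/GAPDH/POLR2A, and fitted bidirectionally versus DMSO.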

[16] = read-out: Heat shock 70 kDa protein 1 (HSPA1A), gene 3303; experiment: LTEA_HepaRG_HSPA1A: Life Technologies and Expression Analysis (LTEA) Assay for Heat shock 70 kDa protein 1 (HSPA1A) using HepaRG (AID 2283502)
How it was run: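 HSPA1A induction in human HepaRG liver cells is measured after 48 h of chemical treatment (100 uM maximum, 0.5% DMSO vehicle). Expression comes from qRT-PCR normalized to endogenous controls.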

[17] = read-out: Insulin Like Growth Factor 1 (IGF1), IGF1 (gene 3479); experiment: LTEA_HepaRG_IGF1: Life Technologies and Expression Analysis (LTEA) Assay for Insulin Like Growth Factor 1 (IGF1) using HepaRG (AID 2283506)
How it was run: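 Using human HepaRG liver cells, IGF1 transcript induction or suppression is measured 48 h after dosing across eight concentrations capped at 100 uM. Values derive from bidirectional concentration-response fitting with DMSO as baseline.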

[18] = read-out: Cytochrome P450 7A1 (Homo sapiens) (UniProt P22680); experiment: LTEA_HepaRG_CYP7A1: Life Technologies and Expression Analysis (LTEA) Assay for Cytochrome P450 7A1 (CYP7A1) using HepaRG (AID 2283496)
How it was run: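 Gene expression endpoint in human HepaRG liver cells treated for 48 h with test chemicals (up to 100 uM, 0.5% DMSO). Values come from bidirectional concentration-response fitting versus DMSO.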

Measured: AC50

Sequence of Hypoxia-inducible factor 1-alpha (Homo sapiens) (Q16665 whole entry, looked up): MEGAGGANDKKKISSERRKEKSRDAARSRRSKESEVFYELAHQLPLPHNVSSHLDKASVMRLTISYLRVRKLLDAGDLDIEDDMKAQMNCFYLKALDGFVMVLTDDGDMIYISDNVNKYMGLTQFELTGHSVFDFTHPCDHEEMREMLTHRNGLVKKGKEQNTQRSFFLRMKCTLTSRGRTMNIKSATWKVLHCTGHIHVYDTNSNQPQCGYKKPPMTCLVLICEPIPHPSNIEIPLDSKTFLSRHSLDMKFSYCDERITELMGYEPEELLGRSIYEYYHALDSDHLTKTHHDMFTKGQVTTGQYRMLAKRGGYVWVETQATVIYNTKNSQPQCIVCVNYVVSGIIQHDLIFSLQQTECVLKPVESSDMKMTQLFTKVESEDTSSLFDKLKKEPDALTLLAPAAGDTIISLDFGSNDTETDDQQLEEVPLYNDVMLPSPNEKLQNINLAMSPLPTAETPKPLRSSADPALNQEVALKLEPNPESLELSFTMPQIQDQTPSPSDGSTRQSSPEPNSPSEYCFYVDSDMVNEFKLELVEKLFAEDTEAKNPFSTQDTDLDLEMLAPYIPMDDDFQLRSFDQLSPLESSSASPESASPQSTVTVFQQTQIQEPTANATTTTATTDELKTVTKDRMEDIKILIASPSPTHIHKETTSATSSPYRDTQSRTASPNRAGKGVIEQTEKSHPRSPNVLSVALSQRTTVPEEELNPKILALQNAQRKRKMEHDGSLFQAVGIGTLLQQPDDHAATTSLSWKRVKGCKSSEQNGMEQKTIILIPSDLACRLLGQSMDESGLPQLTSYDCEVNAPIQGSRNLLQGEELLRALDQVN
Sequence of Cytochrome P450 3A7 (Homo sapiens) (P24462 whole entry, looked up): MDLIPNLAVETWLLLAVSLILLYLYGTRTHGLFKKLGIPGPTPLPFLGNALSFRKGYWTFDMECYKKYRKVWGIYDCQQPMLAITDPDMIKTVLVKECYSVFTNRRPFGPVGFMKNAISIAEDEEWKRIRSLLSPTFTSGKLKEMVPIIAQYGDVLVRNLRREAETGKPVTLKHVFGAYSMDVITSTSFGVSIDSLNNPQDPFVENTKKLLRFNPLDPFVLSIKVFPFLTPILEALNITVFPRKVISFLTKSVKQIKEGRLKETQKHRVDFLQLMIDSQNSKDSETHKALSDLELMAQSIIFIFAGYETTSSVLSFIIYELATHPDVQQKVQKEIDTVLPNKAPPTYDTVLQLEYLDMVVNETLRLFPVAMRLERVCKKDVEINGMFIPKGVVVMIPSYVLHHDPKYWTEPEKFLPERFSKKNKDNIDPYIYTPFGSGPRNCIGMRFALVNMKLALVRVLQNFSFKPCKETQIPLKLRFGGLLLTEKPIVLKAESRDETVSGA
Sequence of Cytochrome P450 3A4 (Homo sapiens) (P08684 whole entry, looked up): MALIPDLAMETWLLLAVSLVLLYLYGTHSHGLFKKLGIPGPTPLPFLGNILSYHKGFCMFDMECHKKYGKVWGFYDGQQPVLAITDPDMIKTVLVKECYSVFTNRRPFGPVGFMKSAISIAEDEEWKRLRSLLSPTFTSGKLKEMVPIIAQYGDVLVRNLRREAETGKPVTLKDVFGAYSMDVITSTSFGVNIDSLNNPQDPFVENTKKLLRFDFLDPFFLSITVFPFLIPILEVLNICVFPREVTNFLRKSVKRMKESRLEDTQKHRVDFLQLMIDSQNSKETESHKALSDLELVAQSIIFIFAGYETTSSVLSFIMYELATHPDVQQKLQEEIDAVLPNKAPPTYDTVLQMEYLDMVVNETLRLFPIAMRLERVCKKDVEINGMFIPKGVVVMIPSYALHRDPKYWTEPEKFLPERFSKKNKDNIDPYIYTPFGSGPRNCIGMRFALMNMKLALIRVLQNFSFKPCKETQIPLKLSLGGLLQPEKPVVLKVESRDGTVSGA

CC(Oc1cccc(Cl)c1)C(=O)O (configuration not stated)
inactive: [2] | [3] | [4] | [5] | CYP3A5 (gene 1577) | [7] | [8] | [9] | [10] | [11] | [12] | [13] | [14] | HGF (gene 3082)
active: [1] 10 µM | [6] 14.2 µM

CCOC(=O)CC(SP(=O)(OC)OC)C(=O)OCC (configuration not stated)
inactive: [1] | [2] | [3] | [4] | [5] | [6] | CYP3A5 (gene 1577) | [7] | [8] | [9] | [10] | [11] | [12] | [15] | [16] | [13] | [14] | HGF (gene 3082) | [17]

COP(=O)(OC)OC(Br)C(Cl)(Cl)Br (configuration not stated)
inactive: [1] | [2] | [4] | [5] | [6] | CYP3A5 (gene 1577) | [7] | [8] | [18] | [9] | [10] | [11] | [12] | [15] | [16] | [13] | [14] | HGF (gene 3082) | [17]

CC(C1CC1)C(O)(Cn1cncn1)c1ccc(Cl)cc1 (configuration not stated)
active: [1] 3.9 µM | [2] 72.3 µM | [6] 2.25 µM | [7] 12.5 µM | [8] 44.9 µM | [9] 76.7 µM | [14] 83.6 µM | [17] 37 µM
inactive: [3] | [4] | [5] | CYP3A5 (gene 1577) | [10] | [11] | [12] | [16] | [13] | HGF (gene 3082)

COc1cc(OC)nc(Sc2cccc(Cl)c2C(=O)O)n1
inactive: [2] | [3] | [4] | [5] | [6] | CYP3A5 (gene 1577) | [7] | [8] | [9] | [10] | [11] | [12] | [16] | [13] | [14] | HGF (gene 3082) | [17]
active: [1] 50 µM

C#CCC1=C(C)C(OC(=O)C2C(C=C(C)C)C2(C)C)CC1=O (configuration not stated)
inactive: [1] | [2] | [5] | [6] | CYP3A5 (gene 1577) | [9] | [10] | [11] | [12] | [15] | [16] | [13] | [14] | HGF (gene 3082)
active: [3] 11.1 µM | [4] 49.8 µM | [7] 49.8 µM | [8] 81.5 µM | [17] 71 µM

CCOP(=S)(OCC)OC(Cl)C(Cl)(Cl)Cl (configuration not stated)
active: [1] 50 µM
inactive: [2] | [3] | [4] | [5] | [6] | CYP3A5 (gene 1577) | [7] | [8] | [9] | [10] | [11] | [12] | [16] | [13] | [14] | HGF (gene 3082) | [17]

— PubChem BioAssay (EPA / NIEHS)
